Vaccinia stage = Vaccinia orthopox stage-specific inhibition | Vaccinia-infected cells, mCherry/Venus stage reporter fluorescence; active compounds read low | activity change (mCherry), % (concentration not given with the values) | actives 0.01% (n = 89,000) | AID 1053133; in the data active = activity change below about -37%, passing the limit was not always enough; tested in A549 cells
The depositor's hits bear a star. This excerpt belongs to a sample that is enriched for hits.

SMILES | Vaccinia stage
COc1ccccc1-c1ccc2c(c1)[C@@H]1[C@@H](CCN1C(=O)C1CCCCC1)[C@@H](CO)N2 | -86*
COc1ccc(NC(=O)Nc2ccc3c(c2)C(=O)N([C@H](C)CO)C[C@H](C)[C@@H](CN(C)C(=O)Cc2ccccc2)OCCCC[C@@H](C)O3)cc1 | 2
O=C(C[C@H]1C[C@@H]2c3cc(NC(=O)C4CCC4)ccc3O[C@@H]2[C@H](CO)O1)NCc1ccccn1 | 7
CN1CCN(C(=O)c2cc3c(c(-c4cccc(Br)c4)n2)[C@H](CCO)N([S@@](=O)C(C)(C)C)C3)CC1 | 5
C[C@H](CO)N1C[C@H](C)[C@H](CN(C)C(=O)Nc2ccc(C(F)(F)F)cc2)Oc2ccc(NC(=O)CCC(F)(F)F)cc2C1=O | 2
CO[C@@H]1CC[C@H]2CCOc3ccc(C#N)cc3C(=O)N(C)C[C@H](C)C(=O)N(C)C[C@H]1O2 | 18
Cc1noc(C)c1S(=O)(=O)Nc1ccc2c(c1)C(=O)N([C@@H](C)CO)C[C@@H](C)[C@H](CN(C)C(=O)C1CCCCC1)OCCCC[C@@H](C)O2 | -15
CC(C)C[C@@H]1NC(=O)[C@H]2C[C@@H](C(=O)NCCCCCN)[C@@H](c3cccc(OCCO)c3)N2C1=O | 30
CC(=O)N(C)C[C@H]1Oc2ncc(C3=CCCC3)cc2C(=O)N([C@H](C)CO)C[C@H]1C | 11
C[C@H](CO)N1C[C@H](C)[C@H](CN(C)C(=O)c2cnccn2)Oc2ncc(-c3ccccc3F)cc2C1=O | 10
COc1ccc(S(=O)(=O)N(C)C[C@H]2OCCCC[C@H](C)Oc3ccc(NS(=O)(=O)c4ccc(C)cc4)cc3C(=O)N([C@H](C)CO)C[C@H]2C)cc1 | -20
CCCNC(=O)N(C)C[C@@H]1Oc2cc(C3=CCCC3)ccc2S(=O)(=O)N([C@H](C)CO)C[C@@H]1C | 0
CCCC(=O)Nc1ccc2c(c1)OC[C@@H](C)N(C(=O)c1ccncc1)C[C@H](C)[C@@H](OC)CN(C)C2=O | 13
O=C(C[C@@H]1CC[C@@H]2[C@H](COC[C@H](O)CN2C(=O)Nc2ccccc2)O1)NCc1ccncn1 | 1
O=C(C[C@H]1CC[C@H]2[C@@H](COC[C@@H](O)CN2S(=O)(=O)c2cccc(Cl)c2)O1)NCc1ccncn1 | 7

Assay outcomes as filed in PubChem BioAssay.
